Source: the supplement of paper PMC4466236
Over roughly 33,000 sequences, “E-score (dimensionless, -0.5 to 0.5)” has its median near -0.058; the highest 2% begin near 0.35. The entries come from a sample that favours the highest values as a whole.

These sequences were tested on MvaT (assay: PBM 8-mer E-score (mean of HK and ME arrays) (E-score (dimensionless, -0.5 to 0.5)); higher = stronger relative binding preference).
Method: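 Protein binding microarray: GST-tagged full-length MvaT (P. aeruginosa PAO1) bound to two universal double-stranded 60-mer arrays (ME and HK), each with a constant 25-mer primer and a variable 35-mer region covering all 8-mers. The 8-mer E-score (rank-based, range -0.5 to 0.5, >0.45 = specific binding) is the mean of the two arrays.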

Sequence | PBM 8-mer E-score
CGATAGGA | -0.177
ATAGAACG | 0.0944
AGGCCATC | -0.264
AAAACAAC | 0.282
CACAAATA | 0.338
AGATAGAT | 0.152
AGAGGCTG | -0.304
TGTCCCAA | 0.187
AACCACCG | -0.0371
AGATCTCG | -0.173
GCGTTATA | 0.252
CACTTGCA | -0.05
CTCCTAAA | -0.112
AGCCTGTA | -0.00993
ACATATGC | 0.129
GGGACAGA | -0.12
ACTCCTGA | -0.0172
AGTCCCGC | -0.186
CTTATATC | 0.184
GATTAACC | 0.0145
CTATATTA | 0.454
CCGTTCGC | -0.222
AGCGGTGG | -0.209
AACTTTCA | 0.351
ATTAAAAC | 0.301

Sequence | PBM 8-mer E-score
CGCGTGAG | -0.167
CATTAAAA | 0.201
ACAGTGCA | -0.0545
AGAGATAA | 0.144
AACGCGTG | -0.0417
AGTCCAAT | 0.0865
TAAACTTA | 0.352
CTCTATAC | 0.00646
ACACTAGT | 0.258
AATAATAT | 0.453
CTAGCCTA | -0.138
TACCTCAA | 0.05
GGGTGCAA | -0.0874
AGTCTAAC | 0.049
CCTGATGC | -0.163
CGTGAGAA | 0.0476
AACCACTC | 0.00691
CTTTAAAC | 0.229
CCAATATC | 0.194
AACCCGTC | -0.0101
AAGTAATG | 0.276
ATGATCGG | -0.174
ACTATAAC | 0.334
ATTCTTGC | 0.0322
AATAATTG | 0.372

Sequence | PBM 8-mer E-score
AGGGGGTG | -0.316
CTATTTCA | 0.00869
GATAAATA | 0.382
GCCTGACA | -0.188
ATTATGAA | 0.269
GTCTAATA | 0.269
AATCAATA | 0.283
GTTTTAAA | 0.282
ATCGAATC | -0.0636
GAATATAA | 0.38
AATTACTA | 0.323
ACGACCTC | -0.143
AAAACTTT | 0.354
AAAATTAA | 0.387
GTTGGGGA | -0.0857
CATAGCGA | 0.0278
AAACAATT | 0.346
ATTAACAC | 0.328
GGGTAGCA | -0.213
GAGATATC | 0.163
ATATCTAG | 0.252
AAAATATT | 0.435
AATCTGCT | -0.0198
ACAGGAAA | 0.0933
GTAATAGA | 0.164

Sequence | PBM 8-mer E-score
AAATCATG | -0.0303
AGTTATTG | 0.312
CTGTTAAA | 0.175
ATAACAAG | 0.283
ATAAGTTC | 0.368
GGCGGAAC | -0.146
CTAATTAG | 0.35
AGCCCGGA | -0.201
ACAACAAT | 0.372
AATACGGG | -0.0239
AACTAGTT | 0.392
AAATATTT | 0.463
GAACATTC | -0.0126
AGTTAACT | 0.377
GTTTACTA | 0.147
TAATAACA | 0.379
TAATAAAA | 0.389
GTACATAA | 0.297
TATAAGGA | 0.348
TTATAAAA | 0.399
ACTGTAAC | 0.246
CGTTGTAC | -0.0465
ATACAATC | 0.18
AAGCGTCA | -0.00559
ACAAATAT | 0.405

Sequence | PBM 8-mer E-score
AGTTAAAG | 0.209
ATAACTAC | 0.272
ATTACTTA | 0.334
CTATAACC | 0.155
AATAATAG | 0.402
GAAATATA | 0.408
CGAATATC | 0.0677
GACTATTA | 0.305
GGGTATTA | 0.288
AAACAATA | 0.375
ATTTAAGA | 0.239
AACCGCAA | 0.00741
ATAATTTC | 0.386
AGCTGGCC | -0.255
CTTATATA | 0.452
CATTTAAA | 0.386
ATTATAAC | 0.415
GCTATAGA | -0.132
TCCCGGAA | -0.126
CCGCCGGC | -0.321
CGGTAGCC | -0.317
ACAGGCCG | -0.147
AAATTACG | 0.256
CGGAGTTC | -0.106
AGATATAC | 0.155

Sequence | PBM 8-mer E-score
CCGACACG | -0.209
CAAACTAA | 0.376
CTATTAGA | 0.208
AGTATAGA | 0.0904
AAATATGA | 0.241
AATAATAC | 0.419
TTAAATAA | 0.445
CTGTATTC | 0.0463
TAAAATCA | 0.198
AAGTAGAC | 0.0778
ATTGGTGG | 0.00541
ACATATGG | 0.145
CGGTAAAC | 0.0615
GCTTAAAC | 0.121
GCTAATCA | 0.0157
TGATCTAA | 0.0137
GATTATCC | 0.209
GCAGCTAA | 0.0363
AGGCCATG | -0.221
ACATTTTG | 0.0944
AAAGCATA | 0.0331
CCCGGGGA | -0.299
AAGGGTAA | 0.109
CATTTAAG | 0.287
CATTATCC | 0.235

Sequence | PBM 8-mer E-score
ATTATTCG | 0.378
ATTATTGC | 0.292
GATAATGA | 0.225
CCGACTAG | -0.0959
ATCTCATA | -0.00882
ACTAACTG | 0.191
AGCTTCCA | -0.151
ATCCGTTC | -0.0995
ACACCATA | 0.0603
ATGACTCA | -0.062
CGCTATTA | 0.18
CAACCCTG | -0.133
AGGATAAT | 0.353
TCTTATAA | 0.369
AAAATTTA | 0.311
ATTTACTC | 0.0973
ATAATATG | 0.435
CCATATAG | 0.084
AATAAATC | 0.319
GACTTTAA | 0.262
CCTGGCGC | -0.207
AACAACTT | 0.358
AAGCAGGT | 0.0586
AAGGACGT | -0.149
ATATACAA | 0.406

Sequence | PBM 8-mer E-score
CTCATAAG | -0.122
CTATTAAA | 0.283
ATATTTGC | 0.351
ACGGTTTC | -0.215
TGTTACAA | 0.257
CTATATAG | 0.388
TATAAGAA | 0.369
AACTATTA | 0.399
CAAATTTA | 0.22
CTAAGTAG | 0.0522
TAGTTACA | 0.247
CACATAAC | 0.209
GATATATC | 0.396
CAAAAATC | 0.0508
TCAAATAA | 0.28
ATAAACAT | 0.342
AATGGTTC | -0.0396
CATTGTTA | 0.157
GTGTGGGA | 0.0582
TTGATAAA | 0.253
AGATAACG | 0.0641
CAAAACAC | 0.0954
CATATACC | 0.166
CTATAAAG | 0.0669
GTTAACTA | 0.362

Sequence | PBM 8-mer E-score
ATTAACTA | 0.339
ATAATACC | 0.333
TATATACA | 0.456
AATATTAG | 0.394
ACTATATA | 0.452
TACGTTGA | 0.0324
AATAATCG | 0.309
GAGATAAC | 0.0136
GCCCCACC | -0.292
ATAATGGA | 0.238
CAGTTCAC | -0.0234
AATTATAG | 0.37
GTCATATA | 0.282
CCGGTGAA | -0.0479
AATATTGG | 0.278
AGTAATTG | 0.293
AAGAATAC | 0.118
ATATTTAC | 0.36
AGTTATAT | 0.437
ACTTAAAT | 0.331
TATAAAGA | 0.327
ATTTAAAC | 0.398
CATAATTC | 0.223
CGGCTGCC | -0.286
CCTTAATA | 0.298

Sequence | PBM 8-mer E-score
TGATACAA | 0.145
AGATAATC | 0.136
ACAGGTCG | -0.216
CGGTGCTA | -0.21
GAATATAC | 0.298
AATATAAC | 0.42
AGTTAATC | 0.169
CATAAGGG | -0.214
ATATAACC | 0.37
ACTTAGAG | 0.106
CATAAGGA | -0.0113
AACTAATA | 0.323
CTATTTGC | 0.148
ACAACTTA | 0.357
ATGTGGGA | 0.0305
GTGTTAAC | 0.219
CTTATTTC | 0.291
ATATTATC | 0.439
AATTGGTG | 0.0491
AACCCATT | 0.0496
CCGGCGCA | -0.0431
ATATTATA | 0.477
CGATATTA | 0.331
AAAAATTA | 0.275
ACTGGAAT | 0.118

Sequence | PBM 8-mer E-score
CTTTTGGC | -0.0767
TATATAAA | 0.47
GCATACCC | 0.0205
ACTAATGA | 0.138
AATGTTAA | 0.387
TAAAGGAA | 0.0516
ATATTACA | 0.386
CTATTTTA | 0.261
GACGCAGC | -0.356
ATATATAC | 0.464
CTTTATAC | 0.264
TAATTCTA | 0.278
GTATAAGA | 0.278
TGACTGCA | -0.107
AACCTACC | -0.156
ATAATGGG | 0.229
ATTACTTC | 0.348
GTATATCA | 0.237
CTCCGCCA | -0.247
CCTTAAAA | 0.0816
GTTAATCA | 0.183
TCCATCAA | -0.032
ATAATGCA | 0.36
AACATATG | 0.254
TCATACAA | 0.0994

Sequence | PBM 8-mer E-score
AAACTTTC | 0.312
ATAGTCAA | 0.165
ATTAAGAG | 0.297
CTAACTTC | 0.168
TAGTCGGA | -0.0242
AAATTTAG | 0.238
AGTAGATA | 0.202
GCAATATA | 0.414
AACAAATG | 0.172
AAAGACCC | -0.224
AGATACTA | 0.143
ATATACTC | 0.364
AACTTAAT | 0.381
ATTTATAA | 0.459
AGGGCCCG | -0.227
GCATATAA | 0.374
GTGAACCA | -0.139
AATACATG | 0.224
AATATTAT | 0.445
ACTATAAA | 0.316
AGACTAAC | 0.00982
AATAAGAA | 0.318
ATTAACAA | 0.381
TCTGAGAA | -0.0369
GCAACGCA | -0.168

Sequence | PBM 8-mer E-score
ATTATGTC | 0.305
AAAATATC | 0.314
CATAAATC | 0.163
AAATAAGG | 0.322
GAGGGATA | -0.0756
TAACTTAA | 0.406
CGTGCGCC | -0.27
AAACAAGA | 0.166
CGCTTGCC | -0.327
CGTTAATA | 0.31
CAAGTTAA | 0.332
CAGGATGG | -0.189
AAGCCGCT | -0.232
ACGCACTC | -0.0389
ATGTAAAA | 0.247
ATAAATAT | 0.44
AACATTAC | 0.234
ATATAGCG | 0.333
CTGCAGTA | 0.129
AAGATAAG | 0.148
ATCGTATA | 0.115
CACAACGA | 0.0491
GGGCCGAC | -0.267
ACAGGCAC | -0.193
AAGGAATG | 0.0374

Sequence | PBM 8-mer E-score
ACATTAAC | 0.345
ATCCCAGA | -0.203
AATTATCA | 0.325
GCGAGCCA | -0.16
ATTATAGG | 0.304
AAAAAGGT | -0.0123
GGTTTAAA | 0.31
ATTATAGA | 0.331
TGCTATAA | 0.285
GCTAGAGA | -0.188
GAGTATTA | 0.269
AATCGAAC | 0.176
ATAGCAGC | 0.0386
TAGGGTAA | 0.133
CAATATCG | 0.18
TACTAATA | 0.357
GTCGATCA | -0.174
ATAGTTTC | 0.275
ATGCATAG | -0.0132
ATTTATGG | 0.204
GAGTATAA | 0.273
TACATATA | 0.402
CTTAATTC | 0.281
ACAGGACT | -0.164
ATCGGCGC | -0.104
